Results taken from PubChem BioAssay (NCATS).
“And” between values parts separate entries of the source, which are not always exact repeats. Identical values can stand only once. Inconclusive results are not listed. The source made the active and inactive calls. Unless noted, calls come from the whole dose curve; as a rule, active = well fitted curve in the direction sought with a large enough effect; inconclusive = small, poorly fitted or top-dose-only effect, or another doubt; inactive = no such curve, though single readings can be large; an effect the other way counts as inactive or inconclusive.

Assays:
[1] = AP1 Signaling Pathway (AID 357; active = well fitted curve in either direction with a large enough effect, not every such curve was filed as active;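 note: ME-180 reporter cells stimulated with EGF at its EC50 level; % is set by controls: 0 for no effect and ±100 for the full control effect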); settings: ME-180 AP-1-bla reporter, EGF-induced, beta-lactamase ratio, 5 h
Outline: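 In this screen, ME-180 cells in Opti-MEM with 0.5% dialyzed FBS received EC50 EGF and compound titrations for 5 h. AP-1 reporter beta-lactamase was detected via CCF4 ratio, giving AC50 for positive and negative modulators.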

[2] = target: Cytochrome P450 1A2 (Homo sapiens) (UniProt P05177); experiment: p450-cyp1a2 (AID 410; calls by dose curve; note: potency is the fitted concentration of half-maximal effect;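 for activity change, negative = inhibition: -100% = full effect of reference inhibitor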)
Outline: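 Read-out is luminescence from luciferin produced by CYP1A2 demethylation of Luciferin-ME (100uM, at Km). Detection reagent stopped the 60 min NADPH-dependent reaction; signals were normalized to 57 uM furafylline.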

[3] = Stat Signaling Pathway (AID 446; active = well fitted curve in either direction with a large enough effect, not every such curve was filed as active;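 note: ME-180 cervical cancer cells given 40 pM IL-6 alongside compound; SIE-controlled beta-lactamase reporter measured as 460/530 nm FRET emission ratio; % is set by controls: 0 for no effect and ±100 for the full control effect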); settings: ME-180 (cervical carcinoma) SIE beta-lactamase reporter, IL-6 stimulated, 5 h
Outline: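 Compound effects on IL-6-induced STAT reporter activity were measured in ME-180 cells. After overnight culture, cells were co-treated with 40 pM IL-6 for 5 hrs before beta-lactamase substrate loading at room temperature.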

[4] = target: Mitogen-activated protein kinase 10 (Mus musculus) (UniProt Q61831); experiment: JNK3 AlphaScreen Assay (AID 530; active = well fitted curve in either direction with a large enough effect, not every such curve was filed as active;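 note: kinase came from lysate of stimulated human HepG2 cells; signal reports phosphorylation of biotinylated GST-cJun 1-79 at Ser73 with 10 µM ATP; % is set by controls: 0 for no effect and ±100 for the full control effect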)
Outline: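 Kinase buffer: 20 mM Tris-HCl pH 7.6, 10 mM MgCl2, 1 mM DTT, 0.1 mM Na3VO4, 0.01% Tween-20; ATP 10 uM. Substrate biotin-GST-cJun(1-79), enzyme from activated HepG2 lysates. Detection by Ser73 phospho-antibody AlphaScreen.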

[5] = target: 3',5'-cyclic-AMP phosphodiesterase 4B (Homo sapiens) (UniProt Q07343); experiment: qHTS Assay for Inhibitors of PDE-IV (AID 607; active = well fitted activation curve with a large enough effect in the main read-out, with a control signal flat, not every such curve was filed as active; note: % of control where 0% means no effect)
Outline: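 ACTOne HEK293 cells carry a modified cAMP-gated CNG channel and express endogenous PDE4; plated 1000 cells/well, compounds up to 22.9 uM final. Membrane-potential dye fluorescence (ex 535/em 590) was read; parental cells received 10 uM forskolin + 100 uM RO 20-1724.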

[6] = target: Guanine nucleotide-binding protein G(i) subunit alpha-1 (Homo sapiens) (UniProt P63096); experiment: qHTS Assay for Inhibitors of RGS12 GoLoco Motif Activity (Green Fluorophore) (AID 879);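 note: 0% = labeled peptide with Gαi1 and full inhibition = labeled peptide alone without protein; negative values mean loss of peptide binding seen as reduced polarization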
Outline: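 A drop in FITC polarization marked displacement of the FITC-tagged RGS12 GoLoco peptide (10 nM) from Gαi1 (50 nM). Compounds were incubated 10 min at room temperature in Tris pH 7.5 buffer containing 150 mM NaCl, 0.1 mM GDP and 0.05% NP40; unlabeled peptide titration served as control.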

[7] = target: Cytochrome P450 2C9 (Homo sapiens) (UniProt P11712); experiment: qHTS Assay for Inhibitors and Substrates of Cytochrome P450 2C9 (AID 883); note: % is set by controls: 0 for no effect and ±100 for the full control effect; nearly all actives have a fitted effect of over 60% in size
Outline: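 Turnover of Luciferin-H (100uM, KM) by 10nM human CYP2C9 was measured over 60 min at 37C with NADPH regeneration; inhibitors and some substrates reduce luminescence. Data normalized to sulphaphenazole 57uM.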

[8] = target: Cytochrome P450 2D6 (Homo sapiens) (UniProt P10635); experiment: qHTS Assay for Inhibitors and Substrates of Cytochrome P450 2D6 (AID 891); note: nearly all actives have a fitted effect of over 60% in size; note: potency is the fitted concentration of half-maximal effect
Outline: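 Luminescent read-out of luciferin formed by 5 nM human CYP2D6 demethylating 30 uM Luciferin-ME EGE (Km level) over 60 min at room temperature after NADPH regeneration addition. Data normalized to full inhibition by 1.43 uM quinidine.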

[9] = target: Cytochrome P450 2C19 (Homo sapiens) (UniProt P33261); experiment: qHTS Assay for Inhibitors and Substrates of Cytochrome P450 2C19 (AID 899); note: % is set by controls: 0 for no effect and ±100 for the full control effect; nearly all actives have a fitted effect of over 60% in size
Outline: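 Reactions contain 5nM enzyme, 10uM Luciferin-H EGE (KM) and 50mM KPO4; compound preincubates 10 min at 37C, NADPH regeneration starts turnover for 60 min. Luminescence after detection reagent gives activity.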

[10] = qHTS Assay for Identification of Small Molecule Agonists for Thrombopoietin (TPO) Signaling Pathway (AID 917); note: % is set by controls: 0 for no effect and ±100 for the full control effect
Outline: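 Stimulation at the TPO EC50 (26 pM final) was used to detect activators. Ba/F3 mouse cells bearing human TPO receptor and a luciferase reporter under the Glycoprotein IIb promoter were exposed to compounds for 24 hrs at 37 C.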

[11] = target: Pyruvate kinase (Leishmania mexicana) (UniProt Q27686); experiment: qHTS Validation Assay for Inhibitors of Leishmania Mexicana Pyruvate Kinase (AID 945);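 note: 0% = DMSO only neutral control wells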
Outline: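 LmPYK E451W 0.2 nM; 0.5 mM PEP, 0.1 mM ADP, 7 mM MgCl2, 50 mM KCl, imidazole pH 7.2, 0.01% Tween 20, 0.05% BSA; 1 h RT; PKLight luminescence; DMSO-normalized.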

[12] = target: Alpha-galactosidase A (Homo sapiens) (UniProt P06280); experiment: Counterscreen for Glucocerebrosidase Inhibitors: qHTS Assay for Human alpha-Galactosidase at pH 4.5 (AID 992); note: 0% is about no effect
Outline: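 Citrate buffer pH 4.5, Tween-20 0.005%. Enzyme 2 nM, substrate 80 uM, 20 min RT. Stop pH 10. Fluorescence Ex 365/Em 440. AC50 by Hill fit.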

[13] = target: alpha-glucosidase (Oryza sativa, rice) (UniProt Q653V4); experiment: Counterscreen for Glucocerebrosidase Inhibitors: qHTS Assay for Rice alpha-Glucosidase at pH 5.0 (AID 997);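 note: 0% = full activity with enzyme and -100% = basal without enzyme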
Outline: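 Endpoint fluorogenic assay at pH 5.0: compounds (0.7 nM to 77 uM) titrated against 4 nM rice enzyme and 400 uM 4-MU-alpha-glucoside for 20 min at room temperature; NaOH/glycine stop, read ex 365/em 440 nm, Hill-fitted AC50.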

[14] = target: DNA dC->dU-editing enzyme APOBEC-3G (Homo sapiens) (UniProt Q9HC16); experiment: qHTS for inhibitors of Vif-A3G interactions: Validation (AID 588379); note: 0% is about no effect
Outline: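 Yellow fluorescence (Ex 488, Em 500-530) of Vif-coexpressing HeLa A3G-eYFP cells, scanned by Acumen cytometer, reports blocked A3G degradation. Cells plated at 700/well overnight at 37 deg C before compound addition, then a further overnight compound incubation at 37 deg C.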

[15] = tested on: Zika virus NS2B-NS3 protease; experiment: Primary screen GU AMC qHTS for Zika virus inhibitors (AID 1347154); note: nearly all actives have a fitted effect of over 70% in size; note: potency is the fitted concentration of half-maximal effect;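 for activity change, negative = inhibition: 0% = no-inhibitor control and -100% = no-enzyme control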
Outline: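 Fluorogenic AMC-substrate cleavage by noncovalent NS2B-NS3 protease complex (25 nM, pH 8.0 Tris buffer with Tween 20) followed for 15 minutes at room temperature (~20% conversion). Percent inhibition from ex340/em450 signal change, fitted by 4-parameter Hill equation.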

[16] = NFAT Signaling Pathway (AID 444; active = well fitted curve in either direction with a large enough effect, not every such curve was filed as active); settings: Jurkat NFAT-bla M1, carbachol, beta-lactamase ratio, 5 h; at 38 µM (top of the series)
Outline: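 Read-out: CCF4 FRET ratio (460 nm/530 nm) after 1 h RT dye loading, used for %activity and AC50 from titration series. Cells: Jurkat NFAT-β-lactamase/M1 line, treated with compound plus 1 uM carbachol for 5 h, 37 °C.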

[17] = target: Glucocorticoid receptor (Homo sapiens) (UniProt P04150); experiment: GR-EFC Redistribution (AID 451; calls by dose curve; note: potency is the fitted concentration of half-maximal effect); settings: CHO-K1 GR-EFC translocation, beta-gal luminescence, 2 h
Outline: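 Translocation of GR-ED fusion to nuclear EA restores b-gal, read by luminescence after 1 h room-temperature detection. Engineered CHO-K1 biosensor cells, 1,000/well, exposed 2 h at 37 C to titrations up to 46 uM final.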

[18] = target: Muscarinic acetylcholine receptor M1 (Rattus norvegicus) (UniProt P08482); experiment: qHTS Assay for Antagonists of Acetylcholine Muscarinic M1 Receptor: Measurement of IP-One Response (AID 944); note: nearly all actives have a fitted effect of over 75% in size
Outline: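 Antagonism was measured as loss of carbachol-driven (EC80) IP1 accumulation in CHO cells carrying rat M1, using a homogeneous IP-One TR-FRET kit read at 620 and 665 nm.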

[19] = target: Pyruvate kinase PKM (Homo sapiens) (UniProt P14618); experiment: qHTS Assay for Activators of Human Muscle Pyruvate Kinase (AID 954; active = well fitted curve in the direction sought with a large enough effect, not every such curve was filed as active;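 note: 0% = uninhibited enzyme and -100% = no enzyme or full thiadiazolimine inhibition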)
Outline: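 A coupled luminescent readout tracked ATP made from ADP by purified PKM2. Final conditions included 0.1 nM enzyme, PEP and ADP at 0.5 and 0.1 mM, pH 7.2 imidazole buffer with BSA, and a one-hour room-temperature reaction.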

[20] = target: Glucocorticoid receptor (Homo sapiens) (UniProt P04150); experiment: GR-GFP Redistribution (AID 450;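 active = compounds whose dose series gives a full or clear partial fitted curve of increased nuclear translocation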; note: potency is the fitted concentration of half-maximal effect); settings: U2OS GR-GFP nuclear translocation, laser cytometry, 2 h
[21] = target: Cytochrome P450 3A4 (Homo sapiens) (UniProt P08684); experiment: qHTS Assay for Activators of Cytochrome P450 3A4 (AID 885); note: nearly all actives have a fitted effect of over 65% in size
Outline: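 CYP3A4 activity: Luciferin-PPXE O-dealkylation, 25uM substrate, 200mM KPO4, RT throughout. Read-out is luciferase luminescence; higher values reflect activation.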

[22] = target: Ubiquitin carboxyl-terminal hydrolase 1 (Homo sapiens) (UniProt O94782); experiment: Inhibitors of USP1/UAF1: Pilot qHTS (AID 504865); note: nearly all actives have a fitted effect of over 35% in size; note: potency is the fitted concentration of half-maximal effect
Outline: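 USP1/UAF1 complex at 1 nM preincubated 15 min at room temperature with compound, then Ub-Rho substrate added at 150 nM final. Fluorescence (480/540 nm) read kinetically in 50 mM HEPES pH 7.8, 0.5 mM EDTA, 1 mM TCEP, 0.1 mg/ml BSA, 0.01% Tween-20.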

[23] = target: Cytochrome P450 3A4 (Homo sapiens) (UniProt P08684); experiment: qHTS Assay for Inhibitors and Substrates of Cytochrome P450 3A4 (AID 884); note: % is set by controls: 0 for no effect and ±100 for the full control effect; nearly all actives have a fitted effect of over 50% in size
Outline: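 Luminescent readout of luciferin produced by CYP3A4 (20 nM) dealkylation of Luciferin-PPXE, 25 uM (its KM). NADPH-driven reaction ran 60 min at RT after 10 min compound preincubation; data scaled to 57 uM ketoconazole as 100% inhibition.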

[24] = NCATS anti-infectives library activity on HEK293 viability as a counter-qHTS vs the C. elegans viability qHTS (AID 1745854)
Outline: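 Compound titrations (final up to 41.7 uM) were incubated with HEK293 cells for 24 hr at 37C under 5% CO2. Viable cells were quantified with CellTiter-Glo after 10 min at ambient temperature.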

Sequence of Cytochrome P450 2C9 (Homo sapiens) (P11712 whole entry, looked up): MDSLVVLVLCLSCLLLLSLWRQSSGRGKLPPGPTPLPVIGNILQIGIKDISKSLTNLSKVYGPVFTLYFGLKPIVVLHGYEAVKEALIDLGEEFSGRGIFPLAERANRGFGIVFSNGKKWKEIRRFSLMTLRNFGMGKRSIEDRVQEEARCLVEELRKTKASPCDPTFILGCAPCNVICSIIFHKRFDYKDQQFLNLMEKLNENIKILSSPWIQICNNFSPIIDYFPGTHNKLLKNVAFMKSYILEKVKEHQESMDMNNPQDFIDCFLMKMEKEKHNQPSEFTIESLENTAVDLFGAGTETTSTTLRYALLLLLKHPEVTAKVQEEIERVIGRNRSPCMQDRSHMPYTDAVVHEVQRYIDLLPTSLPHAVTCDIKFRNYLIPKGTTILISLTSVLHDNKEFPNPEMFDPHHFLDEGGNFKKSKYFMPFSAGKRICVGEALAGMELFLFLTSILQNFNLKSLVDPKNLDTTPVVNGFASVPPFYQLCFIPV
Sequence of Cytochrome P450 1A2 (Homo sapiens) (P05177 whole entry, looked up): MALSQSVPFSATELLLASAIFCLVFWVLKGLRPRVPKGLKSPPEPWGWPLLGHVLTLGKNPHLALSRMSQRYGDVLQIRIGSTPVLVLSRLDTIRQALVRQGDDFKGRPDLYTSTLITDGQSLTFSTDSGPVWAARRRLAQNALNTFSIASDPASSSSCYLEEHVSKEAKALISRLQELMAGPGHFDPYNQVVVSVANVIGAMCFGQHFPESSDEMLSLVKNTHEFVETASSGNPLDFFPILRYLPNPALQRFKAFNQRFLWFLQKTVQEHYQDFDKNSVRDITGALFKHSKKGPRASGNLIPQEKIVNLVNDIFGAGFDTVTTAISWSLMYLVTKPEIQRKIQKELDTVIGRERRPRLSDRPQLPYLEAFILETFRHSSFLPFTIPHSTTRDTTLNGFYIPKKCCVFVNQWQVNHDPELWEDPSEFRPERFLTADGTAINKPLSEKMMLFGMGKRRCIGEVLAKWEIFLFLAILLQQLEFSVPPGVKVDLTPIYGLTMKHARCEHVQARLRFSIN
Sequence of 3',5'-cyclic-AMP phosphodiesterase 4B (Homo sapiens) (Q07343 whole entry, looked up): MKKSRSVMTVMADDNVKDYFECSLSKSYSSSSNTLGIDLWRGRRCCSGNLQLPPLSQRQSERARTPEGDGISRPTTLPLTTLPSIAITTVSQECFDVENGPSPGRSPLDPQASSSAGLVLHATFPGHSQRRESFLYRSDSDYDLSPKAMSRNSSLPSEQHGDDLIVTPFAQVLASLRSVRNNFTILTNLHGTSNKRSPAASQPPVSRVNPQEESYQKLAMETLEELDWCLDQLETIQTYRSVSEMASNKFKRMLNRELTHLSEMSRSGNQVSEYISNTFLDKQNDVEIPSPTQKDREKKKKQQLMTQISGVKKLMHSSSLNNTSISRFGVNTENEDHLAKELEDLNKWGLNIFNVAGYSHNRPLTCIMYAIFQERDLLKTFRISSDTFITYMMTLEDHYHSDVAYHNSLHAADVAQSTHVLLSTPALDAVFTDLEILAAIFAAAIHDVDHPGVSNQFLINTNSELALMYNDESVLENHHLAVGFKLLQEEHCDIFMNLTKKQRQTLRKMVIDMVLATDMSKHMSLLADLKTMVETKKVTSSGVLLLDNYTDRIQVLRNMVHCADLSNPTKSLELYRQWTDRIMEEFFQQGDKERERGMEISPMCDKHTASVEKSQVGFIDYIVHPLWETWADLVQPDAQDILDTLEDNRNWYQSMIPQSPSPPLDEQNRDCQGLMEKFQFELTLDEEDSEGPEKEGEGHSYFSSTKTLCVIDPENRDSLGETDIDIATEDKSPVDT
Sequence of Cytochrome P450 3A4 (Homo sapiens) (P08684 whole entry, looked up): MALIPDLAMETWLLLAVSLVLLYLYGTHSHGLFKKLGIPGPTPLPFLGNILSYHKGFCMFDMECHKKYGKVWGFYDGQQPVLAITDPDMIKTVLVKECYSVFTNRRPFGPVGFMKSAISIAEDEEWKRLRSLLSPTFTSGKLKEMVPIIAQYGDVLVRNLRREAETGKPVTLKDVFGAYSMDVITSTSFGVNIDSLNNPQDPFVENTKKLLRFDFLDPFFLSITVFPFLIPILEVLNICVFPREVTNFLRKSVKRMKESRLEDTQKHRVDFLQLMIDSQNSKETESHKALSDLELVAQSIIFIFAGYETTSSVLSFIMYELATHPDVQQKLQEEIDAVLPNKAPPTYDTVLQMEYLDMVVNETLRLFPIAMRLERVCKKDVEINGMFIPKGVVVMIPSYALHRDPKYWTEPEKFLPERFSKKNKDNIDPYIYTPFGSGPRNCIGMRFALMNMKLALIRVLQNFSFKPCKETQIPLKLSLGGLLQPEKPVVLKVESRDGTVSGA
Sequence of Glucocorticoid receptor (Homo sapiens) (P04150 whole entry, looked up, the tested form may be a part): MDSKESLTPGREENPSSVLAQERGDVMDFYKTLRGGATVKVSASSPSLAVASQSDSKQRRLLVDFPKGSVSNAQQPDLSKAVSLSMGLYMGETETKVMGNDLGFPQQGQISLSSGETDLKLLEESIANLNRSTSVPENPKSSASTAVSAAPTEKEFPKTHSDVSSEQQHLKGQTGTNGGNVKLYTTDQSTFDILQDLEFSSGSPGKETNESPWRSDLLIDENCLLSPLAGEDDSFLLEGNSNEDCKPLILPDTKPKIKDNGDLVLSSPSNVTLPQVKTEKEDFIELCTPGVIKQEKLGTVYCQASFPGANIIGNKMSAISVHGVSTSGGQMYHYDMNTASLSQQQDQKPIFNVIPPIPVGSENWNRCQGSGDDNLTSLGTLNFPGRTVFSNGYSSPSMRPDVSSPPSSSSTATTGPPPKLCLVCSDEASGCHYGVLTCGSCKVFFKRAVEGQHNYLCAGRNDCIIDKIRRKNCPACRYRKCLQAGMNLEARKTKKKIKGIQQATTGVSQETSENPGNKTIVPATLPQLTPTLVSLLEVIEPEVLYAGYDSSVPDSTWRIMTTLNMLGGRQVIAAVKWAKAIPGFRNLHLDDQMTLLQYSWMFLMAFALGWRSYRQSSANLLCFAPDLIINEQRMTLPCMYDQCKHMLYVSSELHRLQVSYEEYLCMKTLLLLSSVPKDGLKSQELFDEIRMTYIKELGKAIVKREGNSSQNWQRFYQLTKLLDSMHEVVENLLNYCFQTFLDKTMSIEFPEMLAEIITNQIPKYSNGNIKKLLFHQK
Sequence of Cytochrome P450 2D6 (Homo sapiens) (P10635 whole entry, looked up): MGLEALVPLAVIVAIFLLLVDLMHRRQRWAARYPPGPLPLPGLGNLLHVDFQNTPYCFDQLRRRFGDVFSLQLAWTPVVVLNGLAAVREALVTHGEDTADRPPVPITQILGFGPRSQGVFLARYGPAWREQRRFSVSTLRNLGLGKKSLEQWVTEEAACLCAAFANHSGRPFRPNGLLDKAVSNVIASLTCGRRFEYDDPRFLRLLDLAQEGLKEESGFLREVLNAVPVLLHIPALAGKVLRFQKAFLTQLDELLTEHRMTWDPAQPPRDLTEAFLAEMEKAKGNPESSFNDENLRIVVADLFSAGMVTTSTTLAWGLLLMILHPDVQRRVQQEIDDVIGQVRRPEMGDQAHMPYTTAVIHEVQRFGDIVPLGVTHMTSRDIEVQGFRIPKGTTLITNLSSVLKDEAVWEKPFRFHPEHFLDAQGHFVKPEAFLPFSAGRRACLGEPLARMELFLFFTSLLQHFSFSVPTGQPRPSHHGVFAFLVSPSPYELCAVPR
Sequence of Pyruvate kinase (Leishmania mexicana) (Q27686 2-499 E452W): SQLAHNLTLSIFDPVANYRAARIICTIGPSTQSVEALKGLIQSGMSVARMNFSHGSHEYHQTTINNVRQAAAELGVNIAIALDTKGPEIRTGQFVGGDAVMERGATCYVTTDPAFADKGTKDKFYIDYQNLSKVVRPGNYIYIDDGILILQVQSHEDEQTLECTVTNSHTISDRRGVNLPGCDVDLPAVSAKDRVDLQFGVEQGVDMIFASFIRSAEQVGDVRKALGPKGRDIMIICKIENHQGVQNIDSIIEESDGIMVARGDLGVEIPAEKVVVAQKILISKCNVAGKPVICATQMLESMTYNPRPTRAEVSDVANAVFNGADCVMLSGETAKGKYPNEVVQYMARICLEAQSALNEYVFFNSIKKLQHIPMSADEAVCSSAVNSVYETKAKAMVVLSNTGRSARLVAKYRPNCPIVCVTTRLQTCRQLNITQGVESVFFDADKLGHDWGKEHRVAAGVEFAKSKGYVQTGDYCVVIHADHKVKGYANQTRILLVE
Sequence of Ubiquitin carboxyl-terminal hydrolase 1 (Homo sapiens) (O94782 whole entry, looked up): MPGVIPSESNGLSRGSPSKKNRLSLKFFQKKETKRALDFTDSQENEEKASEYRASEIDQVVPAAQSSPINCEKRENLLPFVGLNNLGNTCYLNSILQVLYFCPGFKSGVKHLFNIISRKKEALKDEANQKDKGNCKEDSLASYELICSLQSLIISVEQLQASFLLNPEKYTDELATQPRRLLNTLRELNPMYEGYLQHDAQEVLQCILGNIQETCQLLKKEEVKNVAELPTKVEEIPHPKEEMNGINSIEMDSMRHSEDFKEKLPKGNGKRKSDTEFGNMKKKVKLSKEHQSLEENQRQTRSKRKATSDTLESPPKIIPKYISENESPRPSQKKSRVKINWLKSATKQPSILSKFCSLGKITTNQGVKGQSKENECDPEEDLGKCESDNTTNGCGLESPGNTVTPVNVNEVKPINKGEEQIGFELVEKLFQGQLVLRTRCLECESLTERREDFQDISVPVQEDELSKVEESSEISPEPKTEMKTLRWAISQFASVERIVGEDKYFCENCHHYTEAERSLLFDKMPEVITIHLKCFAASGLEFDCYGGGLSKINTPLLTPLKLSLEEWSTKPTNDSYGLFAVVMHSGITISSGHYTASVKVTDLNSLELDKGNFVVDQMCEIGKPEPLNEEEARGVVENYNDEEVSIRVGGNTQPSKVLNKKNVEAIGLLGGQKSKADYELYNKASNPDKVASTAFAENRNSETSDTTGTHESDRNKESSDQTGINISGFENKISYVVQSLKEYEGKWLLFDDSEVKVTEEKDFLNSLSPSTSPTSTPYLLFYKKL

CNC(=O)Oc1ccc2c(c1)[C@@]1(C)CCN(C)[C@@H]1N2C
inactive: activity change, negative = inhibition ([1]; at 17.2 µM (top of the series)) -5.3% | activity change, negative = inhibition ([1]; at 38 µM (top of the series)) 6.53% | Potency [2] | activity, negative = inhibition ([3]; at 17.2 µM (top of the series)) 5.27% | activity, negative = inhibition ([3]; at 38 µM (top of the series)) -23.2% | Potency [4] | Potency [5] | outcome [6] | Potency [7] | Potency [9] | Potency [10] | Potency [11] | outcome [12] | outcome [13] | Potency [14] | Potency [15]
active: Potency [8] 1.26 µM and 79.4 nM and 251 nM

COc1cc2nc(N3CCN(C(=O)[C@H]4CCCO4)CC3)nc(N)c2cc1OC
active: Potency [15] 26.7 µM
inactive: activity change, negative = inhibition ([1]; at 38 µM (top of the series)) 14.3% | Potency [2] | activity change, negative = inhibition [16] -4.26% | activity, negative = inhibition ([3]; at 38 µM (top of the series)) 7.77% | Potency [17] > 46 µM | Potency [4] | Potency [5] | outcome [6] | Potency [7] | Potency [8] | Potency [9] | Potency [18] | Potency [11] | outcome [19] | outcome [12] | outcome [13] | Potency [14]

COc1ccccc1N1CCN(C[C@@H]2CN3C(=O)N(C)c4ccccc4C3=N2)CC1
active: Potency [2] 31.6 µM
inactive: Potency [20] > 46 µM | Potency [17] > 46 µM | Potency [5] | Potency [7] | Potency [21] | Potency [22] | Potency [14] | Potency [15]

N[C@@H](C(=O)O)c1ccc(C(=O)O)c(O)c1
inactive: Potency [2] | Potency [17] > 46 µM | Potency [4] | Potency [5] | Potency [22] | Potency [14]
active: Potency [15] 23.8 µM

CC(C)NC[C@@H](O)COc1ccccc1-n1cccc1
active: Potency [2] 3.98 µM
inactive: Potency [20] > 46 µM | Potency [17] > 46 µM | Potency [22] | Potency [14] | Potency [15]

C[C@@]1(C(=O)O)NCCc2cc(O)c(O)cc21
inactive: Potency [2] | Potency [20] > 46 µM | Potency [17] > 46 µM | Potency [5] | Potency [21] | Potency [14]
active: Potency [22] 56.2 µM | Potency [15] 11.9 µM

C[N+](C)(C)CCCCCNCC12CC3CC(CC(C3)C1)C2
inactive: Potency [2] | Potency [17] > 46 µM | Potency [4] | Potency [5] | Potency [14] | Potency [15]

O=c1[nH]cnc2ccccc12
inactive: Potency [23] | Potency [15] | outcome [24]

N#C[C@H](Cc1ccc(O)cc1)c1ccc(O)cc1
inactive: Potency [4] | Potency [5] | Potency [21] | Potency [22] | Potency [14] | Potency [15]
active: Potency [2] 12.6 µM

O=C(NC[C@H]1CCCCN1)c1cc(OCC(F)(F)F)ccc1OCC(F)(F)F
inactive: activity change, negative = inhibition ([1]; at 38 µM (top of the series)) 4.16% | activity change, negative = inhibition [16] -11% | activity, negative = inhibition ([3]; at 38 µM (top of the series)) -13.8% | Potency [4] | Potency [5] | outcome [6] | Potency [10] | Potency [11] | outcome [19] | outcome [12] | outcome [13] | Potency [14] | Potency [15]
